High-throughput results: PubChem BioAssay, several laboratories
In the library only some 4.2% were active in any assay of this set; here they are far more common.
RecA intein inh: inhibitors of M. tuberculosis RecA intein splicing; P9WHJ3; cell-free RecA intein splicing, fluorescence; inhibition, % (concentration not given with the values); 290,000 tested, 0.75% active; in the data active = inhibition above about 30%
Target sequence (P9WHJ3 whole entry, looked up): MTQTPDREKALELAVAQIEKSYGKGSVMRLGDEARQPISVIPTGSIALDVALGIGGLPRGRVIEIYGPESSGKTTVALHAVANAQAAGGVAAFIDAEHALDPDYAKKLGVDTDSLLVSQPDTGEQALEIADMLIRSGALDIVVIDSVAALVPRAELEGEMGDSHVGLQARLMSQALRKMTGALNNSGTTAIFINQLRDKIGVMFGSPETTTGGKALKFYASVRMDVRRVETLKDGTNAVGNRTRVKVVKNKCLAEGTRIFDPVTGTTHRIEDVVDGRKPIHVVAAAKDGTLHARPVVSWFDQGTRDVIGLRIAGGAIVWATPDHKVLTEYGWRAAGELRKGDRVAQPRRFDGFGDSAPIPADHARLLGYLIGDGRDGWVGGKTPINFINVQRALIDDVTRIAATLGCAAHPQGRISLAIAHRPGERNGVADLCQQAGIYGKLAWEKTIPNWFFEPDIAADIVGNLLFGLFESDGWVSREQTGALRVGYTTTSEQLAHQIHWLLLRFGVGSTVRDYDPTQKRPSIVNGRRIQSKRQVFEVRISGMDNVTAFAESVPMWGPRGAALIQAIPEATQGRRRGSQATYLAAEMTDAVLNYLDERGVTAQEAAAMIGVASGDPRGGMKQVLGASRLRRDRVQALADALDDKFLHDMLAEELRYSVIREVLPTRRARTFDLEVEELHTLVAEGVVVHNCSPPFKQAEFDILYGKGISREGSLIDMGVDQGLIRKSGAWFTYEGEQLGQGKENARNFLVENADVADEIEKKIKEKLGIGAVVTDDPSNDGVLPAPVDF
CCHFV vOTU inh: CCHFV vOTU protease inhibition | Pep-AMC fluorescence | inhibition, % at 11.5 µM | 370,000 tested, 0.55% active | AID 651958
GDH-TPI counter: GDH-TPI coupled enzyme inhibition counter-screen | GDH-TPI coupled enzyme counterscreen, NADH absorbance | inhibition, % at 4.8 µM | 360,000 tested, 1.2% active | AID 588335
FBA Mtb inh: inhibitors of M. tuberculosis fructose-bisphosphate aldolase | P9WQA3 | purified M. tuberculosis FBA, fluorescence read-out | inhibition, % at 1 µM | 360,000 tested, 2.3% active | AID 588726; in the data active = inhibition above about 27%
Each line names hits and unclear results; the compound was inactive in the other large screens. Rule as the data show it, unless noted: active = inhibition above about 30%; inactive = the rest.

CCN(CC)C(=O)CSc1nc2c(sc(=S)n2-c2ccccc2)c(=O)n1-c1ccc(OC)cc1OC	FBA Mtb inh active
COc1cc2c(cc1OC)C(C1C(=O)CC(C)(C)CC1=O)N(C(=O)CCl)CC2 (centres undefined)	none
O=C(CCS(=O)(=O)c1ccc(Cl)cc1)NC1CCCC1	none (no result: RecA intein inh)
COc1cccc(NS(=O)(=O)c2ccc3c(c2)N(C(C)=O)CCO3)c1	none
COc1ccc(C=C2CS(=O)(=O)CC(=Cc3ccc(OC)cc3)C2=O)cc1	none (no result: RecA intein inh)
CN(CC(=O)Nc1cccc(F)c1)C(=O)c1ccc(N2CCCCC2)c([N+](=O)[O-])c1	none
CC(/C=N/NC(=O)c1nnn(-c2nonc2N)c1CN1CCCCC1)=C\c1ccccc1	GDH-TPI counter 34.0
Cc1c(N=Cc2c(O)n(Cc3ccccc3)c(=O)[nH]c2=O)c(=O)n(-c2ccccc2)n1C	none (no result: RecA intein inh)
CCN(CC)c1ccc(/C=N/NC(=O)c2ccc3c(c2)OCCO3)cc1	none
O=C(Cc1c(F)cccc1Cl)c1ccc(O)cc1O	GDH-TPI counter 34.3
O=C(c1cc2c(s1)-c1ccccc1OC2)N1CCc2ccccc2C1	none
COc1ccc(CC(N)c2csc(Nc3nncc4ccccc34)n2)cc1 (centres undefined)	none (no result: RecA intein inh)
CCOC(=O)c1sc(C)c2c(=O)n(CC)nnc12	GDH-TPI counter 32
Cc1c(N=C2C=C(Br)C(=O)C(Br)=C2)c(=O)n(-c2ccccc2)n1C	none (no result: RecA intein inh)
CCCn1c(=N)c(C(=O)NCc2ccc3c(c2)OCO3)cc2c(=O)n3cccc(C)c3nc21	none
COC(=O)Cc1c(C)c2ccc(O)c(CNCc3ccc(OC)c(OC)c3)c2oc1=O	FBA Mtb inh active
COc1ccc(C(=O)CNC2=NCCC2)cc1	none
COc1ccc(CN2C(=O)c3cccnc3C2=O)cc1S(=O)(=O)NC1CCCCC1	none
Cc1ccc(N2C(=O)C3CCCN3C2=S)cc1Cl (centres undefined)	FBA Mtb inh 151.9
CCOC(=O)C1CCC(C(=O)OCC)N1c1ccc(C=O)cc1 (centres undefined)	GDH-TPI counter 32.7 (no result: RecA intein inh)
NC1=NC(=O)/C(=C/c2cccs2)S1	GDH-TPI counter 32 (no result: RecA intein inh)
CC(=NOC(=O)C1CCCCC1)c1nccs1	GDH-TPI counter 51 (no result: RecA intein inh)
COc1cccc(CN(C)C(=O)Cn2cc(C)c(=O)[nH]c2=O)c1	none (no result: RecA intein inh)
Cc1ccc2c(c1)N(CC(=O)Nc1ccccc1F)C(=O)C(C)O2 (centres undefined)	none (no result: RecA intein inh)
O=C(Nc1c[nH]c(=O)[nH]c1=O)c1ccccc1Br	none
CCn1cc(/C=C(\NC(=O)c2ccccc2F)C(=O)NCCCn2ccnc2)c2ccccc21	GDH-TPI counter 33
COc1ccc(S(=O)(=O)N2CCc3ccccc32)cc1C(=O)Nc1ccc(NC(C)=O)cc1	none (no result: RecA intein inh)
CC1(CC(=O)N/N=C/c2cc(Br)c(O)cc2O)OCCO1	GDH-TPI counter 47.8
O=C(COC(=O)C1C2CC3OC(=O)C1C3C2)Nc1ccc(Br)cc1 (centres undefined)	none
O=C(O)c1cccc(C(=O)c2cccc(C(=O)O)c2)c1	none
COc1ccc(C(=O)N/N=C/C(Br)=C/c2ccccc2)cc1	GDH-TPI counter 31
CC(C)c1ccc(/C=C2\SC(N3CCOCC3)=NC2=O)cc1	GDH-TPI counter 31.7
Cc1ccc(-c2nc(=S)c3c(n2CCN2CCOCC2)CC(C)(C)OC3)cc1	none
N#Cc1c(NC(=O)CSc2nnc(-c3ccccc3)o2)sc2c1CCCC2	GDH-TPI counter 30.9 (no result: CCHFV vOTU inh)
CC1(C)CC(NC(=O)c2coc(=O)c(Br)c2)CC(C)(C)N1	FBA Mtb inh 60
Cc1ccsc1/C=N/Nc1nc(Cl)c(Cl)cc1Cl	none
O=C1N=C(N2CCOCC2)S/C1=C/c1cccs1	GDH-TPI counter 33.8
COc1ccc(C(=O)N/N=C/c2ccc3cccc(O)c3n2)cc1	GDH-TPI counter 33
Cn1cc(C(=O)N/N=C/c2ccc3c(c2)OCO3)c2ccccc21	GDH-TPI counter 34
COC(=O)[C@]1(C)N[C@H](CN(C)C(=O)c2ccc(F)cc2)[C@@H]2C(=O)N(Cc3ccccc3)C(=O)[C@@H]21	none (no result: RecA intein inh)
CCOc1ncccc1C(=O)Nc1c(C)n(C)n(-c2ccccc2)c1=O	none
COCCN1C(=O)CN(S(C)(=O)=O)CC1(C)C(=O)NCc1ccccc1 (centres undefined)	none (no result: RecA intein inh, GDH-TPI counter, FBA Mtb inh)
COc1cc(Cn2c3ccc(NC(=O)CCc4ccccc4)cc3c(=O)n2C)ccc1F	FBA Mtb inh 156.7 (no result: RecA intein inh)
Cc1ccc2[nH]c(O)c(N=NC(N)=S)c2c1	GDH-TPI counter 38
COc1ccc(C2c3ccc(O)cc3Oc3ncn4nc(-c5ccccn5)nc4c32)cc1 (centres undefined)	GDH-TPI counter 36.4
Cc1ccc(C(=O)NCC(=O)OCc2nc3sc(C)c(C)c3c(=O)[nH]2)cc1	none (no result: RecA intein inh, GDH-TPI counter, FBA Mtb inh)
CCCOc1ccc(C(=O)Nc2ccc(S(=O)(=O)Nc3onc(C)c3C)cc2)cc1	none
CCOC(=O)c1sc2nc(CC(=O)OC)nc(NCC(=O)OC)c2c1C	FBA Mtb inh 126
CCN(C(=O)CN1C(=O)NC2(CCCc3ccccc32)C1=O)c1ccc(F)cc1 (centres undefined)	none (no result: RecA intein inh)
Cc1nnc(N2CCCC(C(=O)NCc3ccccc3F)C2)c2nn(-c3ccccc3)c(C)c12 (centres undefined)	none
Cc1cccn2c(=O)c3cc(C(=O)NC4CCCC4)c(=N)n(CCCN4CCOCC4)c3nc12	FBA Mtb inh 141
CC(=C/c1ccccc1)/C=N/NC(=O)c1nnn(-c2nonc2N)c1CN1CCC(C)CC1	none
COc1ccc2nc(/N=C(\N)NC(=O)N3c4ccccc4Sc4ccccc43)nc(C)c2c1	none
Cc1ccc(C(=O)NNC(=S)NC(=O)c2ccccc2)cc1	GDH-TPI counter 31.0
C[C@@]12CCC3[C@@](CCC4[C@@]3(C)CCC[C@@]4(C)C(=O)N3CCCCC3)(CC1=O)C2 (some centres undefined)	none (no result: RecA intein inh)
COC(=O)/C=C1/S/C(=N/NC(=O)c2ccccc2)NC1=O	none
CCc1ccccc1-c1cc(C(=O)OC)c2n(c1=O)CCC2	none (no result: RecA intein inh, GDH-TPI counter, FBA Mtb inh)
O=C(O)c1ccc(N/N=C/c2c(F)cccc2Cl)cc1	GDH-TPI counter 38
O=C(O)CCNc1cc(N2CCN(C(=O)c3ccco3)CC2)c2noc3c2c1C(=O)c1ccccc1-3	CCHFV vOTU inh 54.5
COc1ccccc1-c1nnc(NC(=O)c2ccc(S(=O)(=O)N(C)C)cc2)o1	GDH-TPI counter 34.5
CCc1cc2c(=O)c(-c3nc4ccccc4n3C)c(C)oc2c(CN2CCN(C)CC2)c1O	none (no result: CCHFV vOTU inh, GDH-TPI counter, FBA Mtb inh)
N#C/C(=C\c1ccco1)C(=O)Nc1cccc2ncccc12	GDH-TPI counter 33
Cc1noc(C)c1CSCC(=O)N(C)CC(=O)Nc1ccccc1Cl	none
Cc1nc2nc(NC(=O)c3ccco3)[nH]n2c(=O)c1C	none
O=C(Cc1ccc(F)cc1)c1ccc(O)cc1O	GDH-TPI counter 46.1
CCCc1ccc(Oc2c(-c3ccc(O)c(C)c3O)n[nH]c2C)cc1	none
